Our source for the Potency and outcome values is PubChem BioAssay (Tox21).

SMILES strings stand for the structures. Results filed as inconclusive are left out. Calls of active or inactive are those of the source. Unless noted, the call rests on the fitted dose curve; in most records, active means well fitted curve in the direction sought with a large enough effect in the repeat runs; inconclusive means weak or mixed curves; inactive means no such curve, though single readings can be large; an effect the other way counts as inactive or inconclusive.

Experiment [1] can be described thus: qHTS assay to identify aromatase inhibitors - cell viability counter screen (AID 743084).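 Further: cells stimulated with testosterone during compound exposure; nearly all actives have a fitted effect of over 55% in size.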
In experiment [2] the target is Aryl hydrocarbon receptor (Homo sapiens) (UniProt P35869). In words: qHTS assay to identify small molecule that activate the aryl hydrocarbon receptor (AhR) signaling pathway (AID 743085). Further: nearly all actives have a fitted effect of over 15% in size. Further: potency means the concentration at half of the fitted maximal effect.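 On activation: HG2L7.5c1 human HepG2 liver cells with stably integrated DRE-driven firefly reporter; series mostly up to about 70 µM.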 A digest of the protocol:
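Reporter assay in engineered HepG2 line HG2L7.5c1, whose plasmid carries twenty dioxin responsive elements upstream of firefly luciferase. Treatment lasted 24 h at 37C; ONE-Glo luminescence gauged induction.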
A general note: qHTS replaces the single test concentration by a dilution series.

Experiment [3] in a line: qHTS assay to identify small molecule that activate the aryl hydrocarbon receptor (AhR) signaling pathway - cell viability counter screen (AID 743086).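 Further: HepG2 liver cells carrying the AhR DRE luciferase reporter; series mostly up to about 70 µM; nearly all actives have a fitted effect of over 45% in size.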 A digest of the protocol:
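HepG2-AhR-luc (HG2L7.5c1) cells, 4000/well, were preincubated 5 h at 37C, exposed to compound in qHTS format for 24 hr at 37C, then given CellTiter-Fluor for 30 min; viability was read as fluorescence in the reporter wells.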

Experiment [4] in a line: qHTS assay to identify small molecule antagonists of the peroxisome proliferator-activated receptor gamma (PPARg) signaling pathway - cell viability counter screen (AID 743194). Further: nearly all actives have a fitted effect of over 55% in size. The method, boiled down: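 PPARg-UAS-bla HEK293H cells were plated, rested 5 h at 37 C, then treated with compounds plus rosiglitazone (50 nM final) for 17 h at 37 C; viability was then read by CellTiter-Glo luminescence after 30 min at room temperature.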

The nature of experiment [5]: qHTS assay for small molecule agonists of the antioxidant response element (ARE) signaling pathway - cell viability counter screen (AID 743203; calls by dose curve; further: nearly all actives have a fitted effect of over 55% in size; further: potency means the concentration at half of the fitted maximal effect). The method, boiled down:
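Compounds in DMSO were pinned onto ARE-bla HepG2 cells plated 5 hrs earlier at 2,000 cells/well. Sixteen hours later at 37C/5% CO2, CellTiter-Glo was added and luminescence measured after 30 min at room temperature.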

Experiment [6] is described as follows: qHTS assay for small molecule activators of the heat shock response signaling pathway - cell viability counter screen (AID 743209). Further: nearly all actives have a fitted effect of over 50% in size. The method, boiled down: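 Counter screen for cytotoxicity in HeLa HSE-bla reporter cells. Treatment was 5 h at 37 C; viability was detected by luminescent ATP assay (CellTiter-Glo) in the same wells as the beta-lactamase read.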

The nature of experiment [7]: qHTS assay to identify small molecule agonists of the peroxisome proliferator-activated receptor delta (PPARd) signaling pathway - cell viability counter screen (AID 743211). Further: nearly all actives have a fitted effect of over 55% in size. Further: potency means the concentration at half of the fitted maximal effect. The method, boiled down: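 Multiplexed format: after the 2 h room-temperature LiveBLAzer B/G FRET step, CellTiter-Glo was added to the same wells. Luminescence after 30 min gave cell viability; compound exposure was 17 h at 37C.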

Experiment [8] can be described thus: qHTS assay to identify small molecule antagonists of the peroxisome proliferator-activated receptor delta (PPARd) signaling pathway - cell viability counter screen (AID 743213). Further: nearly all actives have a fitted effect of over 50% in size. The method, boiled down:
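PPARd-bla HEK293H cells (3000/well) got compound plus 300 nM L165041 agonist for 17 h at 37 C. Viability in the same wells came from CellTiter-Glo luminescence after 30 min at room temperature.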

Experiment [9] in a line: qHTS assay to identify small molecule agonists of the farnesoid-X-receptor (FXR) signaling pathway - cell viability counter screen (AID 743218). Further: nearly all actives have a fitted effect of over 45% in size. A digest of the protocol: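 After 16 h at 37 C with test compounds, FXR-bla HEK 293T cells were given LiveBLAzer B/G substrate for 2 h at RT and then CellTiter-Glo; luminescence was taken after 30 min.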
Experiment [10] can be described thus: qHTS assay to identify small molecule antagonists of the farnesoid-X-receptor (FXR) signaling pathway - cell viability counter screen (AID 743221; active means well fitted cell-killing curve with a large enough effect in the repeat runs, not every such curve was filed as active; further: nearly all actives have a fitted effect of over 50% in size). The method, boiled down: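 CellTiter-Glo, 30 min RT, luminescence; same wells as the LiveBLAzer FRET read. Cells: FXR-UAS-bla HEK 293T. Treatment: compound with chenodeoxycholic acid 50 uM final, 16 h at 37 C.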

Experiment [11] has as its target Vitamin D3 receptor (Homo sapiens) (UniProt P11473). Nature of the experiment: qHTS assay to identify small molecule agonists of the vitamin D receptor (VDR) signaling pathway (AID 743222; calls by dose curve). A digest of the protocol: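 VDR-bla cells were seeded, left 4 h, treated with compounds in DMSO for 16 h, incubated 2 h at RT with B/G FRET substrate, and read for fluorescence.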

Experiment [12] has the same target. In words: qHTS assay to identify small molecule antagonists of the vitamin D receptor (VDR) signaling pathway (AID 743223; active means well fitted inhibition curve with a large enough effect in the signal ratio in the repeat runs, not every such curve was filed as active; the % refers to the signal ratio). The method, boiled down:
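After VDR-bla cells are plated and left 4 h at 37C, DMSO-dissolved compounds and 3 nM (final) calcitriol agonist are added. Incubation continues 16 h at 37C; FRET beta-lactamase substrate then develops 2 h at room temperature.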

The target in experiment [13] is Peroxisome proliferator-activated receptor gamma (Homo sapiens) (UniProt P37231). Nature of the experiment: qHTS assay to identify small molecule agonists of the peroxisome proliferator-activated receptor gamma (PPARg) signaling pathway (AID 743094; active means well fitted activation curve with a large enough effect in the signal ratio in the repeat runs, not every such curve was filed as active; the % refers to the signal ratio). The method, boiled down:
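Following 5 h plating at 37C, PPARg-bla HEK293H cells receive compound or DMSO for 17 h; fluorescence intensity is recorded after LiveBLAzer B/G loading for 1 h at room temperature.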

The nature of experiment [14]: qHTS assay for small molecule activators of the heat shock response signaling pathway (AID 743210; active means well fitted activation curve with a large enough effect in the signal ratio in the repeat runs, with a control signal flat, not every such curve was filed as active; the % refers to the signal ratio;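 further: HeLa cells with beta-lactamase reporter driven by heat shock elements; series mostly up to about 63 µM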). The method, boiled down: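 Reporter gene assay: HeLa cells stably bearing an HSE-bla construct, compound treatment 5 h at 37 C, LiveBLAzer substrate 2.5 h at RT, fluorescence intensity.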
The target in experiment [15] is Bile acid receptor (Homo sapiens) (UniProt Q96RI1). In words: qHTS assay to identify small molecule agonists of the farnesoid-X-receptor (FXR) signaling pathway (AID 743220; active means well fitted activation curve with a large enough effect in the signal ratio in the repeat runs, not every such curve was filed as active; the % refers to the signal ratio). The method, boiled down:
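Beta-lactamase reporter under UAS control in GeneBLAzer FXR HEK 293T cells (5000/well) measured with LiveBLAzer FRET substrate after 2 h at room temperature. Compound exposure lasted 16 h at 37C.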

In experiment [16] the target is Peroxisome proliferator-activated receptor gamma (Homo sapiens) (UniProt P37231). In words: qHTS assay to identify small molecule antagonists of the peroxisome proliferator-activated receptor gamma (PPARg) signaling pathway (AID 743191; calls by dose curve; further: series mostly up to about 63 µM; nearly all actives have a fitted effect of over 30% in size). A digest of the protocol:
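GeneBLAzer PPARg UAS-bla HEK293H cells carrying a UAS-driven beta-lactamase reporter were plated at 3000 cells/well, preincubated 5 h at 37C, then given compound for 17 h at 37C; LiveBLAzer B/G FRET substrate was read after 1 h at room temperature.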

In experiment [17] the target is Peroxisome proliferator-activated receptor delta (Homo sapiens) (UniProt Q03181). In words: qHTS assay to identify small molecule antagonists of the peroxisome proliferator-activated receptor delta (PPARd) signaling pathway (AID 743215; active means well fitted inhibition curve with a large enough effect in the signal ratio in the repeat runs, not every such curve was filed as active; the % refers to the signal ratio;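 further: cells stimulated with agonist L165041 at 300 nM final during compound exposure; series mostly up to about 62 µM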). The method, boiled down:
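With L165041 present at 300 nM final, compounds were incubated 17 h at 37 C on PPARd UAS-bla HEK293H cells. A FRET-based beta-lactamase substrate was then applied for 2 h at room temperature and fluorescence intensity recorded.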

The target is the same in experiment [18]. In words: qHTS assay to identify small molecule agonists of the peroxisome proliferator-activated receptor delta (PPARd) signaling pathway (AID 743212; calls by dose curve). A digest of the protocol:
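A PPARd-bla HEK293H line with beta-lactamase under an Upstream Activator Sequence is treated with compounds at 37 C. Substrate loading for 2 h at room temperature precedes the fluorescence measurement.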

A short description of experiment [19]: qHTS assay for small molecule agonists of the antioxidant response element (ARE) signaling pathway (AID 743202; active means well fitted activation curve with a large enough effect in the signal ratio in the repeat runs, not every such curve was filed as active; the % refers to the signal ratio). The method, boiled down: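 Compounds delivered in DMSO to ARE-bla HepG2 cells (2,000 cells/well, pre-incubated 5 h) and left 16 h at 37 C. LiveBLAzer B/G FRET substrate then added for 2 h at RT before fluorescence reading.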
The target in experiment [20] is Bile acid receptor (Homo sapiens) (UniProt Q96RI1). In words: qHTS assay to identify small molecule antagonists of the farnesoid-X-receptor (FXR) signaling pathway (AID 743217; active means well fitted inhibition curve with a large enough effect in the signal ratio in the repeat runs, not every such curve was filed as active; the % refers to the signal ratio). A digest of the protocol: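 In this cell-based antagonist screen, inhibition of CDCA-driven (50 uM final) UAS-beta-lactamase expression in HEK 293T cells was measured by FRET fluorescence following 16 h compound exposure at 37 °C.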
Bile acid receptor (Homo sapiens), sequence (Q96RI1 whole entry, looked up): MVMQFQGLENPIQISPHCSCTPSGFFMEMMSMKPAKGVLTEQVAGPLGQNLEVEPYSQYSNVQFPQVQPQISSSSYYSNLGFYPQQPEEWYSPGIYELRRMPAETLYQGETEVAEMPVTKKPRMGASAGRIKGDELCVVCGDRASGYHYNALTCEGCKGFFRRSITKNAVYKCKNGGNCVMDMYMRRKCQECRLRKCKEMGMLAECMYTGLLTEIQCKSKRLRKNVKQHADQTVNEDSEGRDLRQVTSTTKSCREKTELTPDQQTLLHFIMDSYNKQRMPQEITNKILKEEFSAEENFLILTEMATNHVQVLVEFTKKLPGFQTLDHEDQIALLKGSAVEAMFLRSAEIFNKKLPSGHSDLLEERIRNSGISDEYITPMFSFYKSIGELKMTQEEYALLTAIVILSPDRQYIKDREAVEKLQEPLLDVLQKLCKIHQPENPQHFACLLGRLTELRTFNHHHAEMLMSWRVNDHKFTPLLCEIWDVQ

Vitamin D3 receptor (Homo sapiens), sequence (P11473 whole entry, looked up): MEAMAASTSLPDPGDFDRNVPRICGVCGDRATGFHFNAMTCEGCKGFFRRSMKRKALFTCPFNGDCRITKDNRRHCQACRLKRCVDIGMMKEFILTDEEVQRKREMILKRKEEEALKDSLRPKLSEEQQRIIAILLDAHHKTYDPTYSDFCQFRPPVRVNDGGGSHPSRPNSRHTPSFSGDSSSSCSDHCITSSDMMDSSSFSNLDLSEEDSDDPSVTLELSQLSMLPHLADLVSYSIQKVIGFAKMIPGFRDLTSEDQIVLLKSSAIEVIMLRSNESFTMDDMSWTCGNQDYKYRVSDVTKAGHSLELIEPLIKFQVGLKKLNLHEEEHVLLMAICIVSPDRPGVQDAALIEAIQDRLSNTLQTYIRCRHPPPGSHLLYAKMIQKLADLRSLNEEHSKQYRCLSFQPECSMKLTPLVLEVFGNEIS
Aryl hydrocarbon receptor (Homo sapiens), sequence (P35869 whole entry, looked up): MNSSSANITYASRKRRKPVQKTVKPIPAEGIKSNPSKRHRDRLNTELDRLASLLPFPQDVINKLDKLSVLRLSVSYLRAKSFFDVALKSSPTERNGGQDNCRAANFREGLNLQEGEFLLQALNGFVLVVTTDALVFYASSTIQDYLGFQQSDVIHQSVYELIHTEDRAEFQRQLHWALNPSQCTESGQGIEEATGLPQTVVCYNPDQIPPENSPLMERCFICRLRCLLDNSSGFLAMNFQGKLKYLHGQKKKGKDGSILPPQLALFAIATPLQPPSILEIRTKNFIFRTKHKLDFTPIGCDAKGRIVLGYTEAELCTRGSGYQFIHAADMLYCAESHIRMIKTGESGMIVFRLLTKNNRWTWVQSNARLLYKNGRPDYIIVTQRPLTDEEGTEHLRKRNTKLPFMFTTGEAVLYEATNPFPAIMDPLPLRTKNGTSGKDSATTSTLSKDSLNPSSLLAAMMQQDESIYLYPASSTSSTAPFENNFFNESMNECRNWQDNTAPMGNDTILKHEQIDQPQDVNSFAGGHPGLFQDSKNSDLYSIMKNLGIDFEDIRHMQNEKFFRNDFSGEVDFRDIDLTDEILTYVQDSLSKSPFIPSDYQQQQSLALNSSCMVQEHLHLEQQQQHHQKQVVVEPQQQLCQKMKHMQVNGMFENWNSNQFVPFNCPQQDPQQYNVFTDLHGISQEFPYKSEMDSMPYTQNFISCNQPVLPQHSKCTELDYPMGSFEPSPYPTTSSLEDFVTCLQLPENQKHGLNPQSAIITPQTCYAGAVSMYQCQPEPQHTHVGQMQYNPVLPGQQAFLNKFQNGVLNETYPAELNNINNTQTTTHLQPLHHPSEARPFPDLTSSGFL
Peroxisome proliferator-activated receptor delta (Homo sapiens), sequence (Q03181 whole entry, looked up): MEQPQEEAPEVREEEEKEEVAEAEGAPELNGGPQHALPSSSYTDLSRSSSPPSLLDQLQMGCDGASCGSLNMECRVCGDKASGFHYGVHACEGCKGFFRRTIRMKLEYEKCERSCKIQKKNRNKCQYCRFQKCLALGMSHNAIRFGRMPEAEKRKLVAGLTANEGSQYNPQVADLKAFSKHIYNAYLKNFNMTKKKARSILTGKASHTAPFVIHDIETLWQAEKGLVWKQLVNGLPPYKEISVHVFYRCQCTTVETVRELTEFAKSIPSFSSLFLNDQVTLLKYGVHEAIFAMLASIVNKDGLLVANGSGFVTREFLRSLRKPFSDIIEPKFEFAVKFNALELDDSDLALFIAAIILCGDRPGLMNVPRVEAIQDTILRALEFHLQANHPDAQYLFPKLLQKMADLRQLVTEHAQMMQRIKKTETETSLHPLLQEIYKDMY
Peroxisome proliferator-activated receptor gamma (Homo sapiens), sequence (P37231 whole entry, looked up): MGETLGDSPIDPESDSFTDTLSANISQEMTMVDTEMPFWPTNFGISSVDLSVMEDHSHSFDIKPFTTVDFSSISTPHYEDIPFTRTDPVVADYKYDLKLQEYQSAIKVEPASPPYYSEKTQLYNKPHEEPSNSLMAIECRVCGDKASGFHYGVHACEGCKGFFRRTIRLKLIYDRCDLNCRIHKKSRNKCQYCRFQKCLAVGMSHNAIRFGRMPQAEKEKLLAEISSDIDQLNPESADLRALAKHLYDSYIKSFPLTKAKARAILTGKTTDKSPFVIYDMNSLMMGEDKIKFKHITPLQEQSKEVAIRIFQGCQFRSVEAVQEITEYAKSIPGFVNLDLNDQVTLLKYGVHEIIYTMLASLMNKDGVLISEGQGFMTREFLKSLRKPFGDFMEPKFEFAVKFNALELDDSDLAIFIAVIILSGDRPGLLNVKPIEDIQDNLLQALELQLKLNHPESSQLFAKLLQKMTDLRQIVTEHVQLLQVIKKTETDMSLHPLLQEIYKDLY

On to `CCCCO`, for which the Potency entry in [1], in experiment [2], in experiment [3], in experiment [4], in [5] and in experiment [6] was “inactive” each time. Moreover, the Potency result in [7], in experiment [8], in experiment [9], in [10] and in experiment [11] was “inactive” each time. Further, in experiment [12], the call was inactive.
Take `CNCCCCOc1ccccc1Cc1ccccc1`: the Potency entry in experiment [1], in experiment [2], in experiment [13], in [4], in [6] and in [14] was “inactive” in each case. For the same compound, the Potency result in experiment [15] and in [11] was “inactive” in each case. Also, the values for the Potency in experiment [5] and in experiment [7] were 29.8 µM (active) and 26.6 µM (active), respectively.
As for `CC(C)OC(=O)C(C)N(C(=O)c1ccccc1)c1ccc(F)c(Cl)c1` (stereo not drawn), the Potency entry in [1], in [2], in [13], in experiment [16], in [4] and in experiment [5] was “inactive” throughout. Moreover, the Potency entry in experiment [6], in [14], in [8], in experiment [9] and in experiment [10] was “inactive” each time. In [12], the outcome was inactive.
For the compound `COc1cccc(N(C)C(=S)Oc2ccc3c(c2)CCCC3)n1`, the Potency entry in [1], in [2], in experiment [3], in experiment [4], in [5] and in experiment [6] was “inactive” each time. In addition, the Potency entry in experiment [8], in [17], in experiment [9], in [10] and in [11] was “inactive” each time. The outcome in experiment [12] was inactive.
Regarding `c1ccc(C(O[C@H]2CCCN(CCc3ccc4c(c3)OCO4)C2)c2ccccc2)cc1`, the Potency result in experiment [1], in [3], in [4], in experiment [6], in experiment [18] and in experiment [17] was “inactive” in each case. Besides, the Potency entry in [9] and in experiment [10] was “inactive” in each case. For the same compound, the Potency in experiment [2] was 26.6 µM (active).
Regarding `CCN(CC)CCNC(=O)c1cc(Br)c(N)cc1OC`, the Potency entry in experiment [1], in experiment [3], in [13], in experiment [16], in experiment [4] and in experiment [19] was “inactive” in each case. Moreover, the Potency entry in experiment [5], in [6], in [14], in experiment [7], in [9] and in [10] was “inactive” each time. Further, in [11], the Potency entry is “inactive”. The compound was called inactive in [12].
Turning to `O=C1OC(=O)C2C3C=CC(C3)C12` (stereo not drawn), the Potency result in experiment [1], in [2], in experiment [13], in [4], in [5] and in [6] was “inactive” throughout. For the same compound, the Potency entry in experiment [14], in experiment [18], in experiment [8], in [17], in experiment [9] and in experiment [10] was “inactive” in each case. Moreover, in [11], the Potency result is “inactive”. Also, the call in experiment [12] was inactive.
Take `O=C(Nc1ccc(S(=O)(=O)N2CCOCC2)cc1)c1cc(Cl)ccc1NS(=O)(=O)c1ccc(Cl)s1`: the Potency entry in experiment [1], in experiment [2], in experiment [3], in experiment [6], in experiment [17] and in [15] was “inactive” each time. Besides, the Potency in experiment [5] is 13.3 µM (active).
With `Cc1cccc(Nc2ccccc2)c1`, the Potency entry in experiment [1], in [2], in [3], in experiment [19], in experiment [5] and in [6] was “inactive” each time. The Potency result in [14], in experiment [7], in experiment [8], in experiment [20], in [9] and in [15] was “inactive” each time. The Potency result in experiment [11] was “inactive”. The result in [12] was inactive.
Regarding `CC1(c2ccccc2)OC(C(=O)O)=CC1=O` (stereo not drawn), the Potency entry in experiment [1], in experiment [3], in experiment [13], in [16], in experiment [4] and in experiment [19] was “inactive” throughout. Also, the Potency result in experiment [5], in experiment [6], in experiment [7], in [18], in experiment [8] and in [15] was “inactive” each time. In [11], the Potency entry was “inactive”. For the same compound, the call in experiment [12] was inactive.
